# From PubChem
# Only a selection was taken, and hits are over-represented in it overall.
# FBPA Giardia inh: qHTS Assay for Inhibitors of Fructose-1,6-bisphosphate Aldolase from Giardia Lamblia. 290,000 tested, 0.71% active. AID 2451, 2010. purified Giardia FBPA. A8B2U2. Potency, µM (doses to about 59.6 µM), inactives show at the top dose activity, negative = inhibition, actives largely listed as inhibitors; note: potency is the fitted concentration of half-maximal effect; % is set by controls: 0 for no effect and ±100 for the full control effect; nearly all actives have a fitted effect of over 55% in size
#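 40 nM FBPA preincubated 10 min at RT with compound (up to 57.5 uM final), then substrate plus GAPDH/TPI/NAD/arsenate coupling and diaphorase/resazurin added. Fluorescence read after 20 min at RT, 525/598 nm.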
# CHX counter: Cycloheximide Counterscreen for Small Molecule Inhibitors of Shiga Toxin | cell reporter, cycloheximide protein synthesis inhibition counterscreen | max response, % | 300,000 tested, 12% active | AID 2314, 2010; in the data active = max response mostly above about 13%, no sharp cut-off; inactive = mostly below about 14%; note: read at 38.3 µM for the half of the compounds with a filed dose; 0% is about no effect
# Sm TGR inh: qHTS Assay for the Inhibitors of Schistosoma Mansoni Peroxiredoxins | 360,000 tested, 3% active | purified TGR, DTNB reduction, TNB absorbance 405 nm | Potency, µM (highest dose often 114 µM), without a hit: top-dose activity change, negative = inhibition, actives largely listed as inhibitors | Schistosoma mansoni thioredoxin glutathione reductase (TGR), Q962Y6; note: potency is the fitted concentration of half-maximal effect; % is set by controls: 0 for no effect and ±100 for the full control effect; nearly all actives have a fitted effect of over 60% in size
#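 Kinetic colorimetric format: TGR-catalysed, NADPH-driven DTNB reduction monitored via TNB absorbance. Enzyme dispensed at 20 nM; compound exposure 15 min at room temperature before reaction start.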
# LmPK inhibitor: qHTS Assay for Inhibitors of Leishmania Mexicana Pyruvate Kinase (LmPK) | 290,000 tested, 0.37% active | purified LmPK, Kinase-Glo ATP luminescence, 1 h | Potency, µM (top dose mostly 57.5 µM), for inactives: at the top dose activity change, negative = inhibition, hits mostly inhibitors | Q27686; note: potency is the fitted concentration of half-maximal effect; % is set by controls: 0 for no effect and ±100 for the full control effect
# Target sequence (Q27686 whole entry, looked up): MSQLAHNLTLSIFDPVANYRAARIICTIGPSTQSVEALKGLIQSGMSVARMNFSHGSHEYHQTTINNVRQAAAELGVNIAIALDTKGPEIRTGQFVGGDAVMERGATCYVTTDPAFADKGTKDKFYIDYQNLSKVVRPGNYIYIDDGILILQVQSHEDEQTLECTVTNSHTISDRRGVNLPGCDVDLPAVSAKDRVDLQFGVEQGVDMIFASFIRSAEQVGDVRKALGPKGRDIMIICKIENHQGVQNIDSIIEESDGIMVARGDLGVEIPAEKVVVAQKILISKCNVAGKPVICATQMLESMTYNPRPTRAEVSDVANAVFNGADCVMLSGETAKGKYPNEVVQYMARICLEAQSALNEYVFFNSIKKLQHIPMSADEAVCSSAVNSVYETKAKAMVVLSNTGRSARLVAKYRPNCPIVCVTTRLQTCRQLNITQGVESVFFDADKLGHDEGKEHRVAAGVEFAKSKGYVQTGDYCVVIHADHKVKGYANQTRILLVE
#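 Purified LmPK (0.1 nM) converted ADP (0.1 mM) to ATP with PEP (0.5 mM) in imidazole buffer pH 7.2 with KCl and MgCl2, 1 h at room temperature. ATP was read by Kinase-Glo luminescence; data normalized to uninhibited and no-enzyme controls.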
# Shiga toxin inh: A qHTS for Small Molecule Inhibitors of Shiga Toxin; inhibition, % at 38.7 µM; AID 2315, 2010; Vero cells, Shiga toxin protein synthesis inhibition reporter; 290,000 tested, 9.2% active; in the data active = inhibition mostly above about 28%, no sharp cut-off; inactive = mostly below about 43%; note: 0% is about no effect
# TbPYK inhibitor: qHTS of Trypanosoma Brucei Inhibitors. TbPYK enzyme, Kinase-Glo Plus ATP luminescence, 45 min. Potency, µM (titrated, usually from 76.8 µM), for inactives: top-dose activity, negative = inhibition, actives largely listed as inhibitors. 410,000 tested, 0.12% active. AID 624173, 2012; note: potency is the fitted concentration of half-maximal effect; % is set by controls: 0 for no effect and ±100 for the full control effect; nearly all actives have a fitted effect of over 50% in size
#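 Enzyme and substrate buffer are dispensed first and compound is pin-transferred. ADP at 130 uM final then starts the reaction, which runs 45 min at room temperature. Detection reagent is added for 10 min before luminescence is imaged.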
# Numbers without * were called inactive; ? = inconclusive; · = not tested or not shown; + = active, no number; ! = a repeat was not active; [ ] = dose if it differs, or a comment. Unless noted, calls come from the whole dose curve; as a rule, active = well fitted curve in the direction sought with a large enough effect; inconclusive = small, poorly fitted or top-dose-only effect, or another doubt; inactive = no such curve, though single readings can be large; an effect the other way counts as inactive or inconclusive.
SMILES,FBPA Giardia inh,CHX counter,Sm TGR inh,LmPK inhibitor,Shiga toxin inh,TbPYK inhibitor
COc1ccc2[nH]cc(CCNC(=O)c3cnn(-c4ccccc4Cl)c3C3CCN(C(=O)OC(C)(C)C)CC3)c2c1,·,·,-18%,·,·,-3%
Brc1ccc(-c2nnc3sc(CN4CCc5ccccc5C4)cn23)cc1,·,·,·,·,·,6%
Nc1nc(-c2ccc(NC(=O)c3ccco3)cc2)cs1,1%,17*,12%,-18%,40*,1%
COc1cc(OC)cc(C(=O)NCC2CCCN(C(=O)c3csc(C(C)C)n3)C2)c1 (centres undefined),·,21*,0%,2%,-8,1%
COc1ccc(-c2cc(=O)c3cc(C)ccc3[nH]2)cc1,-4%[89.2 µM],35*,2%,-8%,53*,-3%
COC(=O)c1ccccc1NC(=O)CS(=O)(=O)Cc1nc(-c2ccc(C)cc2)oc1C,4%,-1,25µM*,11%,-3,2%
CC1CCCCN1C(=O)CSc1nnc(-c2c[nH]c3ccccc23)o1 (centres undefined),5%,28*,4%,4%,75,1%
Cc1csc(NC(=O)CCCC(=O)c2ccccc2)n1,-8%,22*,25%,-2%,50*,-13%
COc1cccc(Oc2cc(Cl)nc(N)n2)c1,0%,16*,-1%,-3%,21*,3%
O=C(Cc1cnc2ncnn2c1)N1CCc2c([nH]c3ccccc23)C1c1ccccc1F (centres undefined),0%,-3,0%,7%,-10,0%
CCOC(=O)C(CN1CCCC1)c1ccccc1 (centres undefined),·,·,0%,·,·,3%
O=C(O)CCc1ccc(-c2ccc(F)cc2)n1Cc1ccco1,20%,-3,50µM*,-6%,-24,-3%
CCn1c(-c2ccccc2)csc1=Nc1ccc(O)cc1,-9%,48*,-30%,2%,82*,-26%
COc1cccc2c1NC(C(=O)O)C1CC=CC21 (centres undefined),?,-2,7.1µM*,-13%,-15,?
O=C(NCc1ccc(F)cc1)c1ccc(NC(=O)N2CC3CCCN3c3ccccc32)cc1 (centres undefined),·,·,-20%,·,·,-7%
Brc1ccc(C2=NC(Cc3ccccc3)CO2)cc1 (centres undefined),1%,52*,2%,-3%,77*,1%
N#Cc1cn(CCOc2ccccc2F)c2ccccc12,-22%,18*,0%,0%,65,-3%
O=C1ON=C(c2ccc(Cl)cc2)/C1=C/c1ccc(O)cc1,-12%,-16,22µM*,6%,-8,?
C=CCn1cccc(C(=O)Nc2ccc(F)cc2)c1=O,7%,39*,11%,-2%,63*,0%
O=C(Cc1c[nH]c2ccccc12)NCc1ccncc1,·,-1,-27%,-2%,-6,2%
Cc1ccc(S(=O)(=O)c2c(Nc3cc(C)ccc3C)sc(C(=O)c3ccc4c(c3)OCO4)c2N)cc1,·,·,-16%,·,·,-6%
Nc1nonc1-c1nc2ccccc2n1CC(=O)N/N=C/c1ccc(-c2cccc(C(=O)O)c2)o1,-14%,34*,50µM*,1%,70*,-18%
COC(=O)c1ccc(-c2nc3cc(N)ccc3o2)cc1,-9%,18*,2%,-24%,38*,4%
O=C(/C=C/c1ccccc1)NCCSCc1ccccc1Cl,-4%,11*,4%,4%,-23,-8%
CCCC[C@H](NC(=O)[C@H](CO)NC(=O)[C@H](Cc1ccc(O)cc1)NC(=O)[C@H](CO)NC(C)=O)C(=O)N[C@@H](CCC(=O)O)C(=O)N[C@@H](Cc1cnc[nH]1)C(=O)N[C@H](Cc1ccccc1)C(=O)N[C@@H](CCCNC(=N)N)C(=O)N[C@@H](Cc1c[nH]c2ccccc12)C(=O)NCC(=O)N[C@@H](CCCCN)C(=O)N1CCC[C@H]1C(=O)N[C@H](C(N)=O)C(C)C,1%,-7,·,·,-9,·
SMILES,FBPA Giardia inh,CHX counter,Sm TGR inh,LmPK inhibitor,Shiga toxin inh,TbPYK inhibitor
O=[N+]([O-])c1ccc(NNC(=S)Nc2ccc(F)cc2)cc1,?,27*,-25%,-21%,86*,-29%
Cc1ccc2c(=O)c(C(=O)c3ccc(F)cc3)cn(CC(=O)NCc3ccccc3Cl)c2n1,·,·,2%,·,·,0%
Nc1ccc(NC(=O)c2ccc(C(=O)Nc3ccc(N)cc3)cc2)cc1,3%,-4,2%,1%,-5,3%
CCOc1ccc(C(=O)N(Cc2ccc(C(C)C)cc2)Cc2ccco2)cc1,·,·,-1%,·,·,-8%
COc1ccc(NC(=O)CCc2nc3c(C)nn(-c4ccc(C)cc4)c3n(C)c2=O)c(OC)c1,·,·,-2%,·,·,-5%
Cc1ccc(CNC(=O)Cc2c(C)c3cc4c(C)coc4cc3oc2=O)cc1,·,·,5%,·,·,-3%
CCCN1CCN(C(=O)c2cc(COc3ccc(F)c(F)c3)on2)CC1,-4%,29*,-8%,-2%,40*,10%
O=C(C[n+]1cn(C(F)F)c2ccccc21)c1ccc(Br)cc1,4%,28*,4µM*,2%,62*,-2%
Cn1cnc(S(=O)(=O)N2CCCC(C(=O)NCc3ccc(F)cc3)C2)c1 (centres undefined),·,·,7%,·,·,2%
O=C(NNC1=NC2(CCCC2)Cc2ccccc21)c1ccncc1,-2%,-6,3%,-4%,-1,0%
COc1cccc(CNC(=O)c2cccc(N3CCCS3(=O)=O)c2)c1,·,·,8%,·,·,1%
Cc1ccc(CNC(=O)C2c3ccccc3C(=O)N3CCc4ccccc4C23)o1 (centres undefined),-23%,24,5.6µM*,2%,7,?
CCc1ccccc1NC(=O)Nc1nnc(N2CCCC2)s1,·,·,-8%,·,·,2%
COC(=O)c1ccc(NC(=O)c2ccc(C)cc2)o1,-10%,22*,0%,-1%,48*,-6%
Cn1c(-c2ccccc2)cnc1NCc1ccccc1,?,11*,-8%,-4%,·,6%
Cn1c(=O)n(-c2ccc(Br)cc2F)c(=O)c2sc3ccccc3c21,·,·,4%,·,·,2%
CC(=O)Nc1nnc(/C=C/c2cccc([N+](=O)[O-])c2)s1,16%,5,4%,-1%,5,-4%
COc1cccc(/C=N/Nc2nc3ccccc3[nH]2)c1OC,0%,52*,2%,-2%,114*,-1%
O=C(COc1ccccc1)Nc1ccccc1Cl,10%,41*,-25%,-7%,108*,-3%
COc1ccc(-c2n[nH]c(=S)n2C2CCCCC2)cc1,11%,-4,89µM*,4.5µM*,-16,?
